{"source": "the supplement of paper PMC11001985", "data": [{"target": "TTYH3 (lysine site: K340) (UniProt Q9C0H2)", "sequence (Q9C0H2 whole entry)": "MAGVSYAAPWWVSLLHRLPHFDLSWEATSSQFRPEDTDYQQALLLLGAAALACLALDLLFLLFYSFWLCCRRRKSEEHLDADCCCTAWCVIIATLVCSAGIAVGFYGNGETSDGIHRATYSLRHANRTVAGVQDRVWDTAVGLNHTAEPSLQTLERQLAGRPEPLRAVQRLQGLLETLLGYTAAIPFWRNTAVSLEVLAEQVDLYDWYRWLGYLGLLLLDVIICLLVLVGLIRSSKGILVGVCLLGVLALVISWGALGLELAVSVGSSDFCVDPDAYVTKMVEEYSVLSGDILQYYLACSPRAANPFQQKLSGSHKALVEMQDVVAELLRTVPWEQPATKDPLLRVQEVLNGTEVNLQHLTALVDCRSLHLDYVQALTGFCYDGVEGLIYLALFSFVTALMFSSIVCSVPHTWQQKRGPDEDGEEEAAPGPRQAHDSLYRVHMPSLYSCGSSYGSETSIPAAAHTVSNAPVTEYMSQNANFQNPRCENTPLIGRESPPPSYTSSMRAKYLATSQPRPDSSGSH", "assay": "lysine labeling ratio R10:1 (500 µM / 50 µM probe), SILAC-ABPP in living cells; higher = lower intrinsic lysine reactivity toward the probe, active = 2 or less", "conditions": "HeLa; probe concentrations 500 vs 50 µM", "description": "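Living HeLa cells (SILAC light/heavy) in PBS at room temperature were labeled with 50 µM versus 500 µM of the lysine-reactive, reductant-cleavable probe OPA-S-S-alkyne (SILAC labeling time not stated). Probe-modified peptides were CuAAC-biotinylated, captured on neutravidin and eluted with DTT/IAA, then quantified by LC-MS/MS. R = median peptide ratio per lysine (500/50 µM), combined over 3 forward and 3 reverse SILAC replicates. Ratios are capped at 20; R < 2 = hyper-reactive.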", "values": [{"compound": "C#CCNC(=O)CCSSCCC(=O)NCCc1ccc(C=O)c(C=O)c1", "lysine labeling ratio R10:1": "2.27 (inactive)"}]}]}
